TSHR antag = Antagonists of the Thyroid Stimulating Hormone Receptor: HTS campaign; Thyrotropin receptor (Homo sapiens), P16473; TSHR-expressing cells, TSH-stimulated cAMP HTRF, 2 h; stronger effect = lower value; activity change, negative = inhibition, % at 11.5 µM; actives 0.2% (n = 330,000); AID 504810, 2011;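 active means activity change below a set negative limit, meaning inhibition stronger than a set level, cut at about -70% in these data; inconclusive means activity change between two set negative limits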; further: on the % scale 0 is the no-effect control and ±100 the full control effect
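Antagonism was scored as loss of TSH-driven cAMP in TSHR cells, stimulated with 4nM TSH (EC80) for 2 hours at 37 deg C and detected by homogeneous HTRF competition immunoassay.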
TCR activator = Activators of T cell receptors: qHTS campaign. primary human leukocytes, anti-CD3, IL-2 HTRF, 48 h. Potency, µM (series often up to 9.22 µM), inactives show at the top dose activation of IL-2 secretion, hits mostly activators. 330,000 tested, under 10 active. AID 504894, 2011; further: % of control where 0% means no effect
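Activity was scored as IL-2 release from primary human leukocytes given only a TCR signal (a-CD3 beads) plus compound for 48 hr. Detection used a two-antibody HTRF format read at 665nm.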
uPA generation = qHTS for Inhibitors of Cell Surface uPA Generation; cell surface uPA generation assay, qHTS; Potency, µM (titrated, usually from 38.3 µM), for inactives: top-dose activity change, negative = inhibition, actives largely listed as inhibitors; actives 0.31% (n = 330,000); active means well fitted inhibition curve with a large enough effect; inconclusive means small, poorly fitted or top-dose-only effect; inactive means no such curve, though single readings can be large or run the other way; tested in mouse RAW 264.7 cells; further: potency means the concentration at half of the fitted maximal effect; on the % scale 0 is the no-effect control and ±100 the full control effect; nearly all actives have a fitted effect of over 55% in size
PKM2 act = qHTS Assay for Activators of Human Muscle isoform 2 Pyruvate Kinase. purified PKM2, Kinase-Glo ATP luminescence, activation; response scale: 0% is enzyme alone, no compound. actives 0.34% (n = 260,000). Potency, µM (doses to about 57.5 µM), inactives show at the highest dose activation, most hits filed as activators; further: potency means the concentration at half of the fitted maximal effect; on the % scale 0 is the no-effect control and ±100 the full control effect; nearly all actives have a fitted effect of over 55% in size
Target sequence (P14618 whole entry, looked up, canonical isoform): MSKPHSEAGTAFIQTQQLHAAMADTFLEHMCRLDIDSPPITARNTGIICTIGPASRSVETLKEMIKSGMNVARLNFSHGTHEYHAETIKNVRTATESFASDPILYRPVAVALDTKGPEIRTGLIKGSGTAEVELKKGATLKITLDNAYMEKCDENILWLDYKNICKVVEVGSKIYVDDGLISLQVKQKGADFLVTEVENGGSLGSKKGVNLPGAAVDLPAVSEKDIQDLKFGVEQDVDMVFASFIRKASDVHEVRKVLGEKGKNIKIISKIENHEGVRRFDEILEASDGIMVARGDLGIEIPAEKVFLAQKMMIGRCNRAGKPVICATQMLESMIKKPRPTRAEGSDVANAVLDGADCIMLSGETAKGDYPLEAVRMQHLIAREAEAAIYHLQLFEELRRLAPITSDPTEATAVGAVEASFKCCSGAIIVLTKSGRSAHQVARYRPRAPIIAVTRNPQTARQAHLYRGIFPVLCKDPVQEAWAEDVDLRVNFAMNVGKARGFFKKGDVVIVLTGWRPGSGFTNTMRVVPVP
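ATP formation by purified human PK-M2, quantified via coupled luciferase luminescence after 1 h at room temperature with 0.1 mM ADP and 0.5 mM PEP final.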
An asterisk follows results filed as active; u = inconclusive; x = no result shown; [ ] = another dose, or the depositor's remark. In the library only some 0.75% were active in any assay of this set; here they are far more common. Unless noted, the call rests on the fitted dose curve; in most records, active means well fitted curve in the direction sought with a large enough effect; inconclusive means small, poorly fitted or top-dose-only effect, or another doubt; inactive means no such curve, though single readings can be large; an effect the other way counts as inactive or inconclusive.

SMILES	TSHR antag	TCR activator	uPA generation	PKM2 act
COc1ccc(CNC(=O)N2CCN(S(=O)(=O)c3ccccc3F)CC2)cc1	-7.3	-19.5%	-1.7%	x
CC(=O)c1ccc(S(=O)(=O)N(C)CC(=O)Nc2ccc(C)cc2)cc1	4.3	-8.2%	-9.9%	x
COc1ccc2[nH]c3c4c(ccc3c2c1)C(=O)C=CC4=O	-32.6	3.6%	3.16µM*	1.26µM*
CN(c1ccc(C(=O)NCc2ccc3c(c2)OCO3)cc1)S(C)(=O)=O	-4.9	-0.8%	x	-2.9%
COc1ccc(NC(=O)NCc2cccnc2)c(OC)c1	-2.4	-7.4%	4.3%	x
COc1cc2c(cc1OC)C(C)N(C(=O)c1ccc(C)o1)CC2 (stereo not drawn)	-7.0	-0.5%	-7.7%	x
O=C(O)CC1(CC(=O)NCc2ccc(Cl)cc2)CCCCC1	7.9	-7.4%	-0.9%	x
Cc1ccc(S(=O)(=O)N[C@H](C(=O)N2CCC(C(=O)N[C@@H](CC(=O)O)C(=O)O)CC2)C(C)C)cc1	3.7	-3.5%	-1.8%	-1.8%
CCCCCCSc1ccc(-c2nc3ccc(Cl)cn3c2NCCCC)cc1OC	-82.7*	0.2%	1.0%	x
S=c1cn[nH]c2ccccc12	x	4.3%	-9.3%	x
Cc1ccc(S(=O)(=O)N2CCN(C(=O)CC(C)C)CC2)cc1	-19.6	-5.4%	-0.8%	-8.6%
CC(NC(=O)CCl)c1ccc(Cl)c(Cl)c1 (stereo not drawn)	6.0	0.9%	-10.2%	1.9%
CN1CCCN(C(=O)c2cc(-c3cccc4ccccc34)nc3ccccc23)CC1	-76.8*	-4.9%	-5.3%	-1.4%
CC1(C)Cc2nc3sc4c(SCC(=O)O)ncnc4c3cc2CO1	-11.3	9.4%	2.24µM*	-12.4%
Cc1nn(CCC(=O)N2CCN(S(=O)(=O)c3ccc(Cl)cc3)CC2)c(C)c1C	-8.0	4.3%	-2.6%	22.4µM*
COc1ccc(S(=O)(=O)N2CCN(C(=O)NCc3ccc(C)cc3)CC2)cc1	-0.1	-1.2%	1.0%	7.08µM*
Cc1ccc(CN2C(=O)c3ccccc3Sc3ccc(C(=O)NCCN4CCOCC4)cc32)cc1	-135.5*	11.7%	u	x
COc1ccc(S(=O)(=O)N(C)c2ccc(C(=O)NCc3ccco3)cc2)cc1	1.3	14.4%	29.7%	12.6µM*
CN(CC(=O)Nc1cccc(F)c1)C(=O)c1ccc(C2SCCS2)cc1	5.8	-2.2%	-23.7%	x
O=C(NC1CC1)C1=C[C@@H](c2csc3ccccc23)C[C@@H](OCCCCO)O1	-7.3	3.1%	-10.4%	14.1µM*
COc1cc(Br)c(CN2CCCN(C)CC2)cc1OC	9.8	x	-5.9%	-1.2%
O=C(c1ccc(Cn2cc(Cl)cn2)cc1)N1CCN(c2ccccc2)CC1	x	3.0%	-3.9%	15.8µM*
O=c1cc(-c2ccccc2)[nH]c2cc(Cl)ccc12	-2.0	13.0%	0.0447µM*	3.3%
COc1ccc(C2=Cc3ccc(OC(C)=O)cc3OC2)cc1	x	1.6%	-7.0%	x
COc1ccccc1N1CCN(C(=O)CCC(=O)N2CCN(c3ccccc3OC)CC2)CC1	15.0	6.3%	5.3%	2.5%
SMILES	TSHR antag	TCR activator	uPA generation	PKM2 act
C/C(=N\NC(=O)CSCc1ccccc1Cl)c1cc(O)ccc1O	-6.5	-1.4%	2.51µM*	u
COc1cccc(OC)c1OCc1cc(C2C3CCCC=C3C(C#N)=C(N)C2(C#N)C#N)c(C)cc1C (stereo not drawn)	-2.1	0.3%	6.2%	4.47µM*
COc1cccc(CNC(=O)CCCSc2ccccc2)c1	6.3	-4.5%	2.6%	x
COc1cccc(NC(=O)c2ccc3c(c2)CCCC3)c1	-8.1	-2.7%	5.4%	-28.5%
CCOc1ccc(-c2cc(C(=O)N3CCN(c4ccccn4)CC3)c3ccccc3n2)cc1	10.3	x	x	-6.0%
Cc1cc(C(=O)COC(=O)c2cccnc2Cl)c(C)n1C	x	-1.7%	8.91µM*	x
COc1ccc(CN2CCCN(C)CC2)c(OC)c1C	-118.6*	0.8%	0.0%	7.2%
COc1cccc(NC(=O)CN2C(=O)CSc3ccc(S(=O)(=O)N4CCOCC4)cc32)c1	-6.5	-13.9%	9.4%	x
Cc1ccc(CNc2ccc(S(=O)(=O)N3CCOCC3)cc2[N+](=O)[O-])cc1	-5.4	9.9%[46.1 µM]	0.0%	2.6%
Cc1cc(C)c2nc(SCC(=O)Nc3cc(C)on3)c(C#N)cc2c1	-7.3	2.2%	3.2%	1.12µM*
COc1cc(OC)c(OC)cc1/C=C1/Cc2ccccc2C1=O	-10.2	1.7%	-5.1%	x
CN(Cc1ccccc1Cl)C(=O)c1cc2ccccc2o1	-102.1*	-6.3%	-2.8%	-1.2%
Cc1ccc(-c2cc(C(=O)N3CCN(c4ccc(O)cc4)CC3)c3ccccc3n2)cc1	x	x	10µM*	x
COc1cccc2oc3ccc(C#CC4(N)CCCCC4)cc3c(=O)c12	13.4	5.0%	-25.5%	0.0%
COC(C/C=C/C(=O)[C@H](C)OCc1ccccc1)OC	x	-1.2%	11.2µM*	x
Cc1ccc(/C=C/C(=O)Nc2sc(C)c(C)c2C(=O)OC(C)C)o1	28.2	-5.9%	-1.5%	15.8µM*
Cc1cc2sc3ccc(C#CC4(O)CCCCC4)cc3c(=O)c2cc1C	x	2.3%	10µM*	x
Clc1ccccc1CONc1ncnc2nonc12	32.2	-0.7%	3.6%	15.8µM*
O=C(NCc1cccc(Cl)c1)N1CCN(S(=O)(=O)c2ccccc2F)CC1	-8.1	-10.9%	3.5%	14.1µM*
COc1ccc(-c2csc(NC(=O)C3=NN(c4ccccc4)C(=O)CC3)n2)cc1	-78.2*	x	-12.3%	1.0%
CC1=CC(=C2C(=O)c3ccccc3C2=O)C=C(C)N1C	2.4	8.3%	-10.7%	1.6%
COc1cccc(CNC(=O)N2CCN(S(=O)(=O)c3ccc(C)cc3)CC2)c1	13.9	1.3%	0.2%	11.2µM*
Cc1cc(C)cc(SCc2noc(C(=O)NCCN(C)C)c2C(=O)NCCN(C)C)c1	x	0.9%	u	x
Cc1ccc(-c2cc(C(=O)N3CCN(c4ccccc4O)CC3)c3ccccc3n2)cc1	8.7	1.3%	-4.1%	x
COc1cccc(/C=N/NC(=O)c2ccccc2NC(=O)c2ccco2)c1OC	-1.1	-2.6%	-11.1%	-11.1%
COc1ccc2[nH]c(-c3cccc(F)c3)cc(=O)c2c1	4.9	1.8%	0.355µM*	-4.9%
COc1ccc(OC)c(-c2cnc(OC(C)(C)C)nc2OC(C)(C)C)c1	-6.2	6.1%[46.1 µM]	2.24µM*	-0.9%
CN(CC(=O)Nc1cccc(F)c1)C(=O)c1ccc2c(c1)CC(c1ccccc1)OC2=O (stereo not drawn)	-8.3	2.5%	3.98µM*	x

Bioassay records as filed in PubChem.
